Compound activity deposited in PubChem BioAssay by National Center for Advancing Translational Sciences (NCATS).
BAZ2B block: BAZ2B (human) inhibition; AlphaScreen BAZ2B-H3K14Ac peptide displacement; Potency, µM (highest dose often 114 µM), without a hit: top-dose activity change, negative = inhibition, usual class: inhibitors; 4.4% of 360,000 active; further: on the % scale 0 is the no-effect control and ±100 the full control effect; nearly all actives have a fitted effect of over 60% in size
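AlphaScreen luminescence quantifies BAZ2B engagement of H3K14Ac peptide; the protein and biotinylated peptide are both at 50 nM final, buffer PBS pH 7.4 with 0.01% Tween-20, all steps at room temperature.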
PLK1 PBD block: blocks phosphopeptide binding to human PLK1 polo-box domain. 2.8% of 360,000 active. P53350. Plk1 PBD binding of FITC phosphopeptide, fluorescence polarization. Potency, µM, for inactives: max response, negative = inhibition, hits mostly inhibitors; further: series mostly up to about 57 µM; on the % scale 0 is the no-effect control and ±100 the full control effect; nearly all actives have a fitted effect of over 65% in size
Target sequence (P53350 whole entry, looked up, the tested form may be a part): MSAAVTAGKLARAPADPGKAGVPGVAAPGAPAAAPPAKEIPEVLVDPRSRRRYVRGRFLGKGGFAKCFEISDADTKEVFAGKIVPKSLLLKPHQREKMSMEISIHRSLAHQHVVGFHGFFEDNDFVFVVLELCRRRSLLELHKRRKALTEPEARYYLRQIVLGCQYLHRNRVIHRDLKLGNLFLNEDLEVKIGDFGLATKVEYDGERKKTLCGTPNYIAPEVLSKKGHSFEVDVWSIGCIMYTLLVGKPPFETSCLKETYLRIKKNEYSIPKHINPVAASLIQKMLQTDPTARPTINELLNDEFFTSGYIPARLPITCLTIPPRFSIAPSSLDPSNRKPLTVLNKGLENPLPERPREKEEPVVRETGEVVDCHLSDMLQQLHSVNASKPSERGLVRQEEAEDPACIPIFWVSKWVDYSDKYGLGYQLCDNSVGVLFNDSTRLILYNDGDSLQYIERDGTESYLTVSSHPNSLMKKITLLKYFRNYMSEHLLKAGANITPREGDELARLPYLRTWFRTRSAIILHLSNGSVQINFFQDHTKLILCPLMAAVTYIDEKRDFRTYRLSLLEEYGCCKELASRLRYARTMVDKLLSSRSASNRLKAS
L3MBTL1 inh: blocks human L3MBTL1 | AID 485360 | 0.66% of 230,000 active | Q9Y468 | AlphaScreen L3MBTL1–H3K9me1 peptide binding | Potency, µM (doses to about 57.1 µM), without a hit: at the top dose activity, negative = inhibition, most hits filed as inhibitors; further: on the % scale 0 is the no-effect control and ±100 the full control effect; nearly all actives have a fitted effect of over 60% in size
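Read-out is AlphaScreen signal from streptavidin donor and nickel chelate acceptor beads (10 ug/mL final each) bridging L3MBTL1 (50 nM) and biotinylated K9-monomethylated H3(1-15) peptide (75 nM), after 30 min compound exposure at room temperature.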
VDR inh: inhibitors of human vitamin D receptor; AID 504847; 0.93% of 400,000 active; VDR-SRC2-3 peptide fluorescence polarization, 2 h; P11473; Potency, µM, for inactives: max response, negative = inhibition, hits mostly inhibitors; further: on the % scale 0 is the no-effect control and ±100 the full control effect
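Measured by FP: displacement of SRC2-3 coactivator peptide from VDR by library compounds, following a two-hour ambient incubation.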
JMJD2A Tudor inh: blocks the human JMJD2A Tudor domain. O75164. AlphaScreen JMJD2A-Tudor / H3K4me3 peptide binding. 4.4% of 390,000 active. Potency, µM (series often up to 114 µM), for inactives: top-dose activity change, negative = inhibition, most hits filed as inhibitors. AID 504339; further: on the % scale 0 is the no-effect control and ±100 the full control effect; nearly all actives have a fitted effect of over 50% in size
HP1b binding inh: HP1-beta chromodomain-methylated histone interaction inhibition; 0.56% of 390,000 active; AlphaScreen HP1-beta / biotin-H3K9me3 peptide binding; Potency, µM (titrated, usually from 114 µM), for inactives: at the highest dose activity change, negative = inhibition, most hits filed as inhibitors; P83916; further: nearly all actives have a fitted effect of over 70% in size
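HP1-beta protein (50 nM final) preincubated 30 min at room temperature with biotinylated H3(1-18)K9me3 peptide (50 nM) in PBS pH 7.4, 0.01% Tween-20, then compound added for 30 min. AlphaScreen streptavidin donor/nickel chelate acceptor beads (10 ug/mL final), 30 min dark, luminescence read.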
Active calls of the source: *; ? = inconclusive; / = not tested or not shown; [ ] = another dose, or the depositor's remark. In the library only some 6.9% were active in any assay of this set; here they are far more common. The call rests on the fitted dose curve; in most records, active means well fitted curve in the direction sought with a large enough effect; inconclusive means small, poorly fitted or top-dose-only effect, or another doubt; inactive means no such curve, though single readings can be large; an effect the other way counts as inactive or inconclusive. Potency means the concentration at half of the fitted maximal effect.

SMILES	BAZ2B block	PLK1 PBD block	L3MBTL1 inh	VDR inh	JMJD2A Tudor inh	HP1b binding inh
COc1ccccc1C(=O)NN1C(=O)/C(=C/c2cccn2C)SC1=S	8.9µM*	/	26%	/	/	/
Clc1ccc(OCCCn2ccnc2)c(Br)c1	32µM*	-5%	-18%	?	5.6µM*	16µM*
Cc1ccc(C)c2c1c1ccccc1n2C	-4%	2%	10%	9%	7%	33%
O=c1[nH]cnc2c1N1CCC2CC1	?	2%	-24%	11%	28µM*	10%
COc1ccc(-c2nc(CS(=O)CC(=O)NC3CCCC3)c(C)o2)cc1 (stereo unspecified)	-14%	27µM*	/	?	?	-9%
Cc1occc(=O)c1O	?	-2%	3%	-2%	25µM*	23%
CC(CCc1ccccc1)NCc1cccc2ccccc12 (stereo unspecified)	11%[0.457 µM]	-3%	-1%	-14%	25µM*	-27%
O=C(NN1CCOCC1)c1ccccc1F	0%	-12%	/	-1%	-11%	29%
COc1ccc(-c2nc(C#N)c(N3CCCCCC3)o2)cc1	28µM*	-1%	?	-8%	?	-28%
CCN(CC)C(=O)c1cc([N+](=O)[O-])cc2c1-c1ccc([N+](=O)[O-])cc1C2=C(C#N)C#N	?	9.5µM*	-28%	25µM*	?	8%
CC(=O)n1c(C=Nc2ccc(Cl)cc2)c(O)c2ccccc21	-1%	6.7µM*	20%	7%	1%	67%
Cc1nc(SCc2ccc(Cl)cc2)c(C#N)c(C)c1Cl	3%	/	/	-19%	133%	161%
Cc1ccc(C(c2c(O)nc3n(c2=O)CCS3)c2c(O)nc3n(c2=O)CCS3)cc1	3%	17µM*	2%	50µM*	-18%	6%
CCc1ccc(C(c2ccccc2)c2c[nH]c3ccc(C)cc23)s1 (stereo unspecified)	?	/	/	?	56µM*	?
Cc1cc(C)nc(NNS(=O)(=O)c2ccc(F)c(Cl)c2)n1	79µM*	-23%	-5%	-19%	-31%	15%
CCOC(=O)CN(C(=O)CSc1nnc(-c2ccncc2)n1CCCN(C)C)c1ccccc1	50µM*	-2%	3%[11.4 µM]	-4%	?	?
Cc1cc(C)c2c(=O)c3c(oc2c1)C(=O)N(CCCOC(C)C)C3c1ccccc1F (stereo unspecified)	0%	/	/	1%	-20%	28%
Cc1nc2scc(C)n2c(=O)c1S(=O)(=O)NC(C)c1ccccc1 (stereo unspecified)	0%	19µM*	/	?	25µM*	14%
O=C(Nc1ccc(Oc2ccccc2)cc1)C1CCCO1 (stereo unspecified)	7%	-4%	-9%	-1%	100µM*	-2%
COc1ccc(NC(=O)COC(=O)c2ccc(-n3cnnn3)cc2)cc1Cl	3%	-10%	6%	-8%	-11%	19%
CCc1ccc(-c2nc(CS(=O)CC(=O)NCCc3ccc(C)cc3)c(C)o2)cc1 (stereo unspecified)	-3%	/	/	9%	-14%	42%
CCOC(=O)Oc1c(OC)cc(C(=O)O[C@H]2C[C@H]3CN4CCc5c([nH]c6cc(OC)ccc56)[C@@H]4C[C@H]3[C@@H](C(=O)OC)[C@@H]2OC)cc1OC	/	/	/	-4%	/	/
CC(C)(C)c1ccc(-c2nc(S(=O)(=O)c3ccccc3)c(N3CCOCC3)o2)cc1	?	/	/	11%	?	-12%
CCOc1ccccc1CNC(=O)c1cc2occc2n1C	45µM*	3%	?	2%	-35%	?
CC(=O)c1[nH]c(C)c(C(=O)NCc2ccc(Cl)cc2)c1C	-3%	/	/	3%	5%	65%
SMILES	BAZ2B block	PLK1 PBD block	L3MBTL1 inh	VDR inh	JMJD2A Tudor inh	HP1b binding inh
COc1ccc(-c2ccc(=O)n(CC(=O)NCc3ccco3)n2)cc1	?	-14%	-10%	6%	?	0%
O=C1NC(=O)C(=Cc2ccccc2[N+](=O)[O-])S1	/	13µM*	/	?	-22%	?
Cc1c(Cc2ccccc2)sc(NC(=O)c2ccco2)c1C(N)=O	8%	-5%	4%	-4%	-19%	14%
Cc1ccc(/C=N/NC(=O)c2c(-c3ccccc3)noc2C)c(O)c1	-24%	/	/	/	/	/
COc1ccc(OC)c(NC(=O)Nc2cccc(OCc3cc(=O)n4cc(C)ccc4n3)c2)c1	0%	/	/	-2%	-2%	17%[57 µM]
Cc1ccc(S(=O)(=O)Nc2cc(C)c(O)c(Sc3n[nH]c(C)n3)c2)cc1	-28%	-8%	/	-22%	11µM*	?
CC(=O)Nc1c(C)nn(-c2ccccc2)c1N1CCC(C(=O)Nc2cccc(C(F)(F)F)c2)CC1	2%	/	/	18%	-6%	29%[57 µM]
CN(C)CCCn1c(SCC(=O)Nc2nc(-c3cccc(Br)c3)cs2)nc2ccccc2c1=O	?	-12%	/	7%	40µM*	?
CCc1ccc([C@@H]2CC=C(C(=O)O)[C@H](c3ccc(Cl)cc3)N2S(=O)(=O)c2ccc(C)cc2)cc1	?	?	-11%	-28%	-28%	27%
CCOC(=O)CSC1=NC(=O)/C(=C/c2ccc(Br)cc2)S1	-9%	0.84µM*	/	?	?	5%
CC(=O)Nc1c(I)cc(I)c(C(=O)O)c1I	/	/	/	0%	/	/
Cc1cccc(N2C(=O)C(Cl)=C(Nc3c(C)n(C)n(-c4ccccc4)c3=O)C2=O)c1C	50µM*	-9%	/	?	-9%	22%
Cc1c(Br)c(-c2n[nH]c(=S)n2Cc2ccco2)nn1C	-27%	-4%	0%	-2%	?	20%
CCOc1cc(/C=N/NC(N)=O)cc(Br)c1OCc1ccccc1F	-1%	-5%	-8%	-8%	-30%	15%
C/C(=C\c1ccccc1)C(=O)Nc1cc(C)on1	3%	0%	/	7%	5%	34%
C[C@H](NC(N)=O)C(=O)Nc1ccc2c(c1)OCO2	?	5%	/	-3%	-27%	20%
O=C(O)CN1CCCCCC1=O	-12%	3%	19%	-16%	1%	36%
O=C(CCCCn1c(=O)c2ccccc2n(Cc2ccc(F)cc2Cl)c1=O)NCCc1ccc(Cl)cc1	-2%	/	/	3%	-6%	48%
COC(=O)[C@@]1(Cc2ccc(OC)cc2)[C@H]2c3cc(C(=O)N4CCCC4)n(Cc4ccc(C)c(F)c4F)c3C[C@H]2CN1C(=O)c1ccccc1	/	-10%	/	/	/	/
